Source: PubChem BioAssay (National Center for Advancing Translational Sciences (NCATS))
ELG1 genotox: genotoxicity induction in ELG1-luciferase HEK293T cells | HEK293T ELG1-luciferase reporter, luminescence, 16 h | 1.3% of 330,000 active | Potency, µM (highest dose often 46 µM), without a hit: top-dose activity change, positive = activation, actives largely listed as activators; further: % of control where 0% means no effect; nearly all actives have a fitted effect of over 60% in size
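DMSO vehicle served as control against compound-treated ELG1-luciferase HEK293T cells; exposure lasted 16 hr at 37 °C and 5% CO2, followed by ONE-Glo luminescence detection after 30 min.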
FLuc modulator: inhibits or activates purified firefly luciferase, miR-21 counter-screen; Potency, µM (highest dose often 57.5 µM), without a hit: at the highest dose activity change, negative = inhibition, usual class: inhibitors; P08659; 6.9% of 360,000 active; purified FLuc, Km substrates, luminescence inhibition;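 further: plate controls were vehicle for no effect and reference inhibitor for full effect; nearly all actives have a fitted effect of over 55% in size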
Target sequence (P08659 whole entry, looked up): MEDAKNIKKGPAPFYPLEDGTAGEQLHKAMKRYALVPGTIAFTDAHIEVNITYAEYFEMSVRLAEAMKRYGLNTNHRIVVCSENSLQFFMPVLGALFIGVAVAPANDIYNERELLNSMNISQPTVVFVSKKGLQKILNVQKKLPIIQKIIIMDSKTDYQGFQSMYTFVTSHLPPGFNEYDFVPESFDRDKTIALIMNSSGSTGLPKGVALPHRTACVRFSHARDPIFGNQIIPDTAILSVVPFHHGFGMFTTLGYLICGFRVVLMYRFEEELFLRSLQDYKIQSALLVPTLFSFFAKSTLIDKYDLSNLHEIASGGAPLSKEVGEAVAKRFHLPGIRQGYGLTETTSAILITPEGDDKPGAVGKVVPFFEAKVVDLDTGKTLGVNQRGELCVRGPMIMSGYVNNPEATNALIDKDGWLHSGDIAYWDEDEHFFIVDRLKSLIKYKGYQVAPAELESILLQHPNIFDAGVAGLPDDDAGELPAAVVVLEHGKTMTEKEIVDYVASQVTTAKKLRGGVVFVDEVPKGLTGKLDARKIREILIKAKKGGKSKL
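Biochemical qHTS of compounds, final roughly 60 µM downward over six points, against 10 nM purified firefly luciferase using Km concentrations of substrates (10 uM D-luciferin, 10 uM ATP) in Tris acetate pH 7.5 buffer; luminescence output.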
Rab9 promoter act: Rab9 promoter activation; 2.8% of 320,000 active; Huh7 Rab9 promoter-luciferase reporter, luminescence, 24 h; Potency, µM (top dose mostly 9.22 µM), for the others: at the top dose activation, negative = inhibition, usual class: activators; further: % of control where 0% means no effect; nearly all actives have a fitted effect of over 60% in size
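Cell-based reporter: Huh7 stable for Rab9 promoter-driven luciferase, plated in reduced-serum medium with 10% FBS at 1500 cells/well, compound-treated 24 h at 37 °C, luminescence read after 10 min reagent.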
NPC1 prom act: NPC1 promoter activation | Huh7 NPC1 promoter luciferase reporter, 24 h | Potency, µM (series often up to 9.22 µM), for the others: top-dose activation, most hits filed as activators | 2.4% of 320,000 active; further: % of control where 0% means no effect; nearly all actives have a fitted effect of over 60% in size
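Cells: Huh7 expressing luciferase under the NPC1 promoter, 1500/well. Seeded 2 h, compound added, incubated 24 h at 37 °C. Luciferase reagent, 10 min ambient, then luminescence.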
SMN2 splice enh: enhancers of SMN2 splice variant expression. AID 1458. Potency, µM (doses to about 46.1 µM), inactives show at the highest dose activity change, positive = activation, most hits filed as activators. 2.8% of 210,000 active. HEK293 SMN2-luciferase splicing reporter, luminescence, 30-36 h; further: % of control where 0% means no effect; nearly all actives have a fitted effect of over 55% in size
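HEK293 cells carry an SMN2 […]–luciferase reporter in which exon 7 inclusion puts luciferase in frame. Cells were plated 10-12 h before compound addition, then incubated 30-36 h at 37C. ONE-Glo luminescence was read; sodium butyrate at 4.5 mM final served as control.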
KinaseGlo FLuc: blocks Kinase-Glo luciferase, a counter-screen artifact; Kinase-Glo luciferase, ATP luminescence, 8 min; Q27757; Potency, µM (series often up to 38.3 µM), without a hit: at the top dose activity change, negative = inhibition, usual class: inhibitors; 0.28% of 200,000 active; further: on the % scale 0 is the no-effect control and ±100 the full control effect; nearly all actives have a fitted effect of over 60% in size
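Kinase-Glo luciferase light output from ATP and luciferin was measured with 10 uM ATP, within the enzyme's linear range. Buffer: 50 mM imidazole pH 7.2, 50 mM KCl, 7 mM MgCl2, 0.01% Tween 20, 0.05% BSA; luminescence read after 8 min at ambient temperature.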
* = called active by the depositor; [ ] = another dose, or the depositor's remark. Most compounds without a hit are left out; they make up all but 7.5% or so of the library. The call rests on the fitted dose curve; in most records, active means well fitted curve in the direction sought with a large enough effect; inconclusive means small, poorly fitted or top-dose-only effect, or another doubt; inactive means no such curve, though single readings can be large; an effect the other way counts as inactive or inconclusive. Potency means the concentration at half of the fitted maximal effect.

How did CCc1nn2c(=O)cc(COC(=O)c3cccc(NC(=O)c4cccs4)c3)nc2s1 do in these assays?
FLuc modulator: 2%

Results for CCOc1ccc(NC(=O)CSc2cn(CC(=O)N3CCCCCC3)c3ccccc23)cc1 ?
FLuc modulator: -1%

Results for COc1ccc(Oc2nccc(-c3ccccc3)c2C#N)cc1 ?
ELG1 genotox: 10%; FLuc modulator: 12µM*; Rab9 promoter act: inconclusive; NPC1 prom act: inconclusive; SMN2 splice enh: 8%; KinaseGlo FLuc: 1%

How did CCn1ccc2c(OCC(=O)Nc3ccc(C)c(Cl)c3)cccc2c1=O do in these assays?
FLuc modulator: -2%

How did CCCCNC(=O)c1ccccc1NC(=O)c1ccc2c(c1)OCO2 do in these assays?
ELG1 genotox: -3%; FLuc modulator: 19µM*; Rab9 promoter act: 0%; NPC1 prom act: 0%; SMN2 splice enh: 11%; KinaseGlo FLuc: -2%

How did COc1ccc(Cl)cc1NC(=O)NCc1cccnc1 do in these assays?
ELG1 genotox: 0%; FLuc modulator: 15µM*; Rab9 promoter act: 1%; NPC1 prom act: -7%

What do the screens show for `O=C(COc1ccccc1)Nc1ccc(-c2ccc(N3CCOCC3)nn2)cc1`?
ELG1 genotox: inconclusive; FLuc modulator: inconclusive; Rab9 promoter act: 2.2µM*; NPC1 prom act: inconclusive

What do the screens show for `Oc1ccc(-c2nccc(-c3ccc(F)cc3)n2)cc1`?
ELG1 genotox: inconclusive; FLuc modulator: 13µM*; Rab9 promoter act: inconclusive; NPC1 prom act: inconclusive

What do the screens show for `CCOC(=O)c1sc2ccccc2c1OC(=O)c1ccccc1`?
ELG1 genotox: -13%; FLuc modulator: -2%; Rab9 promoter act: -1%; NPC1 prom act: 2%; SMN2 splice enh: 11%; KinaseGlo FLuc: -2%

Results for CCc1ccc2occ(CC(=O)Nc3ccc(OC)c(Cl)c3)c2c1 ?
FLuc modulator: -19%; SMN2 splice enh: 4%

How did COc1cccc(N2CCN(C(=O)c3cnn(C(C)(C)C)c3C3CCN(C(=O)OC(C)(C)C)CC3)CC2)c1 do in these assays?
FLuc modulator: 1%

Results for CC(C)Cn1c(/C=N/Nc2nc3ccccc3[nH]2)nc2ccccc21 ?
ELG1 genotox: inconclusive; FLuc modulator: inconclusive; Rab9 promoter act: -32%; NPC1 prom act: -21%; SMN2 splice enh: -72%; KinaseGlo FLuc: -2%

What do the screens show for `O=C(N/N=C/C(Cl)=C/c1ccccc1)c1cnccn1`?
ELG1 genotox: 17%; FLuc modulator: 12µM*; Rab9 promoter act: 21%; NPC1 prom act: 17%; SMN2 splice enh: 14%; KinaseGlo FLuc: -6%

Results for CCn1c(SCC(=O)Nc2ccc(C)cc2Br)nnc1-c1nonc1NC(C)=O ?
FLuc modulator: -9%

What do the screens show for `Cc1cc(OC(=O)c2cccs2)ccc1C(C)C`?
ELG1 genotox: 1%; FLuc modulator: 3µM*; Rab9 promoter act: -1%; NPC1 prom act: 0%; SMN2 splice enh: 3%; KinaseGlo FLuc: 14%

What do the screens show for `O=C1C(C=NCCCN2CCOCC2)=C(O)c2ccccc21`?
ELG1 genotox: 15%; FLuc modulator: inconclusive; Rab9 promoter act: 4%; NPC1 prom act: -5%; SMN2 splice enh: -9%; KinaseGlo FLuc: -3%

How did COc1cccc(-c2cc(C(F)(F)F)nc(NCCc3ccc(OC)c(OC)c3)n2)c1 do in these assays?
FLuc modulator: 0%; SMN2 splice enh: -25%

What do the screens show for `CCOC(=O)c1cccc(NC(=O)c2ccc3c(Cl)c4c(nc3c2)CCC4)c1`?
FLuc modulator: 0.3µM*; SMN2 splice enh: 8%

Results for COc1cccc(C(=O)COc2ccc(NC(=O)c3cccs3)cc2)c1 ?
ELG1 genotox: -19%; FLuc modulator: 8.5µM*; Rab9 promoter act: -1%; NPC1 prom act: 4%

How did Cc1ccc(Cn2c(C)c3cnn(CC(=O)N4CCN(c5ccc(F)cc5)CC4)c(=O)c3c2C)cc1 do in these assays?
FLuc modulator: inconclusive; SMN2 splice enh: -8%

What do the screens show for `COc1cc(-c2noc(-c3ccc(N4CCCCC4)c([N+](=O)[O-])c3)n2)cc(OC)c1OC`?
FLuc modulator: 17µM*

What do the screens show for `Oc1ccc(Cl)cc1-c1cc(-c2ccco2)[nH]n1`?
ELG1 genotox: -4%; FLuc modulator: 19µM*; Rab9 promoter act: 26%; NPC1 prom act: 28%; SMN2 splice enh: 3%; KinaseGlo FLuc: -2%

What do the screens show for `C=CCc1cccc2cc(C(=O)Nc3ccc(CC(=O)O)cc3)c(=O)oc12`?
ELG1 genotox: 6%; FLuc modulator: 8.5µM*; Rab9 promoter act: -2%; NPC1 prom act: 12%; SMN2 splice enh: 9%; KinaseGlo FLuc: 2%

How did O=C(Nc1ccccn1)c1ccc2ccccc2c1O do in these assays?
ELG1 genotox: 23%; FLuc modulator: 21µM*; Rab9 promoter act: 3.2µM*; NPC1 prom act: 3.2µM*

Results for CCNc1ccc(C(=O)OCC(=O)N(Cc2ccccc2)C(C)(C)C)cc1[N+](=O)[O-] ?
ELG1 genotox: -5%; FLuc modulator: 3%; Rab9 promoter act: 0%; NPC1 prom act: -3%; SMN2 splice enh: 13%; KinaseGlo FLuc: 5%

Results for CN1CCN(/C=N/c2sc3c(c2C#N)CCCCC3)CC1 ?
ELG1 genotox: inconclusive; FLuc modulator: 12µM*; Rab9 promoter act: 2.2µM*; NPC1 prom act: 2.5µM*; SMN2 splice enh: 16µM*; KinaseGlo FLuc: -2%

What do the screens show for `COc1ccc(-c2noc(CSc3nc(N)cc(=O)[nH]3)n2)cc1`?
ELG1 genotox: 0%; FLuc modulator: 21µM*; Rab9 promoter act: -2%; NPC1 prom act: 4%

Results for CSCC(=O)Nc1nc(-c2ccc3c(c2)OCCO3)cs1 ?
ELG1 genotox: 14%; FLuc modulator: 11µM*; Rab9 promoter act: 2.8µM*; NPC1 prom act: 3.2µM*; SMN2 splice enh: 11µM*; KinaseGlo FLuc: -2%

How did CCOc1ccccc1NC(=O)N1CCc2c(sc3c2CCCC3)C1c1ccccc1 (stereo not given) do in these assays?
FLuc modulator: -2%

Results for c1cncc(-c2noc(-c3ccc4ccccc4c3)n2)c1 ?
ELG1 genotox: 2.1µM*; FLuc modulator: 1.2µM*; Rab9 promoter act: 0.28µM*; NPC1 prom act: 0.32µM*
